Source: PubChem (several laboratories)
TROY NFkB inh: inhibitors of TROY-dependent NF-kB signaling; inhibition, % at 10 µM; Q293 LMP1-TROYcd NF-kB luciferase reporter, 4 h; 360,000 compounds, 0.98% hits; AID 1347056;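 active = compounds whose plate-normalised and pattern-corrected inhibition of the luciferase reporter signal at the single screening dose is 50% or more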
EWS-Fli block: inhibitors of EWS/Fli oncoprotein transcriptional activity; A673 NR0B1-luciferase reporter, viability-normalised; inhibition, % at 12.6 µM; 350,000 compounds, 0.67% hits;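 active = mean inhibition of at least 50% after viability correction, with every replicate also passing that limit; inconclusive = mean reaches 50% but only one of two replicates passes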;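 note: firefly luciferase signal divided by Alamar Blue viability fluorescence both relative to DMSO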
CF NFkB block: inhibitors of cystic fibrosis induced NF-kB; KKLEB NF-kB-GFP reporter, PAF-induced, GFP fluorescence overnight; 360,000 compounds, 0.86% hits; inhibition, % at 5 µM;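 active = at least 50% inhibition at 5 µM, scaled per plate between neutral and stimulator controls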;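 note: PAF is a Pseudomonas aeruginosa culture filtrate used as stimulus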
TWEAK Fn14 block: inhibitors of TWEAK-Fn14 interaction signaling; TWEAK-stimulated Fn14 reporter cells, luciferase luminescence, 8 h; inhibition, % at 10 µM; 360,000 compounds, 2% hits; in the data active = inhibition above about 50%
KKLEB cytotox: counter-screen for CF NF-kB inhibitors: cytotoxicity; 360,000 compounds, 0.36% hits; KKLEB CF airway cells viability, ATPlite luminescence, overnight; hits give low values; cells stimulated with P. aeruginosa culture filtrate; activity change (cytotoxicity), % at 5 µM; AID 602141;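 active = corrected activity change at or below -50% at 5 µM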
LGR2 inh: blocks bursicon-induced cAMP signaling via Drosophila LGR2; inhibition, % at 9.99 µM; 380,000 compounds, 0.35% hits; AID 720647; HEK293 LGR2, CRE-luciferase, bursicon-stimulated, 4 h;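 active = drop in luminescence signal, shown as inhibition above about 50% in the replicate tests, limit read from the data, passing the limit was not always enough; inconclusive = probably only some replicates passing the limit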;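 note: agonist challenge used bursicon conditioned medium at about half maximal strength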
A number is an active result; 0 = inactive; ? = inconclusive; - = not tested or not shown. Only some compounds are listed: those with a hit (about 2.6% of all), similar ones and a draw of the others.

SMILES | TROY NFkB inh | EWS-Fli block | CF NFkB block | TWEAK Fn14 block | KKLEB cytotox | LGR2 inh
[N-]=[N+]=NC1C[C@H](n2ccc(=O)[nH]c2=O)O[C@@H]1CO (stereo not given in full) | 0 | 0 | 0 | 0 | -61 | -
COc1ccc(NC(=O)c2cc3cccc(OC)c3oc2=Nc2ccc(C(=O)O)cc2)cc1OC | 0 | 0 | 0 | 83 | 0 | 0
CCc1ccc(NC(=O)c2cnc(N3CCN(c4ccccn4)CC3)c3ccccc23)cc1 | 60 | 0 | 0 | 101 | 0 | ?
Fc1ccc(-n2nnc(-c3cccnc3)n2)cc1 | 0 | 0 | 0 | 0 | 0 | 0
N/C(=N\OC(=O)c1cccc([N+](=O)[O-])c1)c1ccccn1 | 0 | 0 | 0 | 0 | 0 | 0
C[C@H]1CN([C@@H](C)CO)C(=O)Cc2cc(NC(=O)Nc3ccc(C(F)(F)F)cc3)ccc2O[C@H]1CN(C)Cc1ccc(C(=O)Nc2ccccc2N)cc1 | - | 79 | - | - | - | 0
O=C(NCc1cccs1)c1nc2c(nnn2Cc2ccccc2Cl)c(=O)[nH]1 | 83.0 | - | 88.4 | 96.4 | -76.2 | -
COC(=O)c1ccc(C(=O)NC(=S)Nc2nc3c(s2)CC(C)CC3)cc1 (stereo not given) | 93 | - | 0 | 109 | 0 | 0
Cc1cc(C(=O)COC(=O)c2ccccc2Br)c(C)n1CC1CCCO1 (stereo not given) | 71 | 0 | 0 | 92 | 0 | 92
COCC(=O)N1CC2(CN(C(=O)NC(C)C)C2)c2c(n(C)c3cc(OC)ccc23)[C@@H]1CO | - | 0 | - | - | - | 0
Cc1ccc(/C=N/Nc2nc3ccccc3s2)o1 | 0 | - | 0 | 60 | 0 | 0
COc1ccccc1-c1c(C)oc2c(CN3CCN(CCO)CC3)c(O)ccc2c1=O | - | - | 0 | 86.2 | 0 | -
CCOCCCNC(=O)c1ccc2c(c1)N=C(CC)c1cc(Br)ccc1S2 | 0 | 61 | 0 | 0 | 0 | 0
COc1ccc(Oc2ccc(/C=C/C(=O)c3ccc(O)cc3)cc2[N+](=O)[O-])cc1 | 77.0 | 74.6 | 0 | 68.6 | 0 | -
C[C@H](CO)N1C[C@H](C)[C@@H](CN(C)C(=O)CN2CCOCC2)Oc2cc(/C=C/c3ccccc3)ccc2S1(=O)=O | - | 0 | - | - | - | 0
COc1cc(Cn2c3ccc(NC(=O)CCc4ccccc4)cc3c(=O)n2C)ccc1F | 0 | 54 | 0 | 0 | 0 | 0
CCCCn1c(SCC(N)=O)nc2ccc(N3CCOCC3)cc2c1=O | 0 | - | 0 | 0 | 0 | -
COc1ccc(CN(C)C[C@H]2OCCCC[C@H](C)Oc3ccc(NC(=O)Nc4ccc(C(F)(F)F)cc4)cc3C(=O)N([C@@H](C)CO)C[C@H]2C)cc1 | - | 67 | - | - | - | -
Cc1cc(C(=O)CCl)c(C)n1CCc1ccccc1 | - | 75.2 | - | - | - | 0
CCSc1ncc(Cl)c(C(=O)Nc2ccccc2OC)n1 | 0 | 0 | 0 | 0 | 0 | 0
CO/N=C/C(NC(=O)c1ccc(C(F)(F)F)cc1)C(=O)OC (stereo not given) | 0 | 0 | 0 | 0 | 0 | 0
Cc1cccc(Nc2nc(N)nc(CCl)n2)c1C | 0 | ? | 100 | 0 | -85 | -
C[C@H]1CN([C@@H](C)CO)C(=O)c2cc(C3=CCCC3)cnc2O[C@H]1CN(C)Cc1ccc(C(=O)O)cc1 | - | 0 | - | - | - | -
COc1ccc(-c2cc(C(=O)Nc3c(C)n(C)n(-c4ccccc4)c3=O)c3ccccc3n2)cc1 | 0 | 0 | 0 | 0 | 0 | 0
O=C(N/N=C/c1ccco1)c1cc([N+](=O)[O-])cc([N+](=O)[O-])c1 | 0 | 82.1 | 0 | 0 | 0 | 0
SMILES | TROY NFkB inh | EWS-Fli block | CF NFkB block | TWEAK Fn14 block | KKLEB cytotox | LGR2 inh
COc1cc2c(cc1OC)C(c1ccc(-c3ccc(Cl)c(Cl)c3)o1)=NCC2 | 0 | - | 0 | 75 | 0 | -
C[C@@H]1CN([C@@H](C)CO)C(=O)c2cccc(NS(C)(=O)=O)c2O[C@@H]1CN(C)S(=O)(=O)c1cn(C)cn1 | - | 0 | - | - | - | 0
O=C(C[C@H]1C[C@H]2c3cc(NC(=O)c4ccc5c(c4)OCO5)ccc3O[C@H]2[C@@H](CO)O1)NC1CCCC1 | - | 0 | - | - | - | 0
COc1ccc(CCNC(=O)c2ccc3ccccc3n2)cc1OC | 0 | 0 | 0 | 0 | 0 | -
O=C(Nc1cnc2ccccn2c1=O)c1ccc(Cl)cc1Cl | 72.7 | 0 | 0 | 81.8 | 0 | 70.6
C[C@H]1CN([C@@H](C)CO)C(=O)c2cc(C#CCc3ccccc3)cnc2O[C@@H]1CN(C)Cc1ccccc1 | - | 0 | - | - | - | 0
CC(C)C(=O)N[C@H]1CCC2C3CC=C4C[C@@H](O)CC[C@]4(C)C3CC[C@@]21C (stereo not given in full) | 0 | 0 | 0 | 0 | 0 | 0
Cc1ccc(CNC(=O)c2cc3c(C)nc4ccccc4c3o2)cc1 | 0 | 0 | 0 | 61 | 0 | 0
CC(C)(C)c1ccc(C(=O)O/N=C(\N)c2ccccc2)cc1 | 90.1 | 76.1 | 0 | 104.7 | 0 | 91.0
C[C@]12CCC(=O)C=C1CC[C@@H]1[C@@H]2[C@@H](O)C[C@@]2(C)[C@H]1CC[C@]2(O)C(=O)COC(=O)CCC(=O)O | 0 | 0 | 74.8 | 0 | 0 | 0
Cc1cccc(NC(=O)CN2CCN(CC(=O)Nc3cccc(C)c3)CC2)c1 | 0 | - | 0 | 0 | -55 | -
Cc1ccc(N=Cc2ccccc2O)cc1Cl | 0 | 0 | 0 | 59.2 | 0 | 0
COc1ccc2cc(C)c3nnc(SCC(=O)Nc4cc(OC)c(OC)cc4C(=O)O)n3c2c1 | 0 | 0 | 0 | 0 | 0 | 0
CC(=O)N1CCOc2ccc(S(=O)(=O)Nc3ccc(Cl)cn3)cc21 | 53.6 | 0 | 0 | 0 | 0 | 0
COc1ccc2nc(NC(=O)c3cccc(OCc4c(C)noc4C)c3)sc2c1 | 0 | - | 0 | 52 | 0 | -
Cc1nn(-c2ccccc2)c2nc(C(Cl)(Cl)Cl)[nH]c(=O)c12 | 51.2 | 0 | 0 | 0 | 0 | 0
COc1ccc(C(=O)Nc2ccc(Oc3ncnc4sc(-c5ccccc5)cc34)cc2)cc1OC | 0 | - | 0 | 0 | 0 | 0
CN(C)CCCN(C(=O)c1cc2cc([N+](=O)[O-])ccc2s1)c1nc2cc3c(cc2s1)OCCO3 | 64 | 52 | 80 | 0 | -94 | 0
O=C(Nc1ccc(-c2ccccc2)cc1)[C@H]1[C@H](CO)[C@H]2Cn3c(cccc3=O)[C@H]2N1CC1CCCCC1 | - | 0 | - | - | - | 0
Nc1nc(/C=C/c2ccc(F)cc2)nc(-c2ccccc2O)n1 | 0 | 0 | 0 | 0 | 0 | 0
Cc1ccc(C(=O)Oc2cc(N)n(S(=O)(=O)c3ccc(F)cc3)n2)cc1 | 0 | 0 | 0 | 79 | 0 | 0
CC(C)NC(=O)Nc1ccc2c(c1)C(=O)N([C@H](C)CO)C[C@@H](C)[C@@H](CN(C)C(=O)NC(C)C)O2 | - | 0 | - | - | - | 0
